CCHF vOTU inh-1: CCHFV vOTU protease inhibition | Pep-AMC fluorescence | inhibition, % at 11.5 µM | hit rate 0.55% among 370,000 | AID 651958
ugtP null kill: kills S. aureus RN4220 lacking UgtP; S. aureus RN4220 ugtP deletion, OD600 growth, 16 h; growth inhibition, % (concentration not given with the values); hit rate 0.54% among 330,000; in the data active means growth inhibition above about 68%
RN4220 kill: kills Staphylococcus aureus RN4220 | S. aureus RN4220 growth, OD600, 16 h | inhibition, % (test concentration not listed) | hit rate 0.33% among 330,000 | AID 1259311; in the data active means inhibition above about 85%
SSB-PriA inh: blocks PriA binding to SSB C-terminal tail | AlphaScreen SSBct-PriA binding, biotinylated peptide | inhibition, % at 33 µM | hit rate 0.6% among 430,000 | AID 1272365; in the data active means inhibition mostly above about 37%, no sharp cut-off; inactive means mostly below about 20%
Mtb hypoxia rep: inhibitors of hypoxia-regulated fluorescent reporter in Mycobacterium tuberculosis. AID 1159583. hit rate 0.1% among 300,000. fluorescence inhibition, % (no concentration beside the values). M. tuberculosis hypoxia-regulated fluorescent reporter, fluorescence; in the data active means fluorescence inhibition mostly above about 23%, no sharp cut-off; inactive means mostly below about 17%
CCHF vOTU inh-2: confirmation of CCHF virus vOTU protease inhibitors | Recombinant CCHFV vOTU, Pep-AMC fluorescence | inhibition, % at 11.5 µM | hit rate 17% among 1,900 | shares compounds with CCHF vOTU inh-1
Hits are given with their value; – = inactive; · = no result given. Sampled rows, rich in hits. Any-hit rate of the full collection: about 1.4%. Unless noted, no stated cut-off is given here; in the data, active means inhibition above about 30%; inactive means the rest.

SMILES	CCHF vOTU inh-1	ugtP null kill	RN4220 kill	SSB-PriA inh	Mtb hypoxia rep	CCHF vOTU inh-2
COc1ccc(C=NNC(=O)c2csc(-n3nc(C)cc3C(F)(F)F)n2)cc1	·	–	–	–	–	·
COc1ccc(C=NNC(=O)c2cc(C)oc2C)cc1OCc1ccccc1	·	–	–	–	–	·
O=C(CC1S/C(=N/N=C/c2ccco2)NC1=O)Nc1cccc(Cl)c1Cl (centres undefined)	33	·	·	·	·	–
c1coc(C2=Nc3ccccc3SC(c3ccc4c(c3)OCO4)C2)c1 (centres undefined)	·	·	·	–	·	·
CCCCCCCCN1C(=O)[C@@H](CC(=O)NCc2cccc(C(F)(F)F)c2)C[C@@]2(C(=O)OC)C1=C[C@H](C(C)C)O[C@@H]2C1CC1	30	·	·	·	·	31
CCN(CC)C(=O)CN(c1cc2c(cc1OC)oc1ccccc12)S(=O)(=O)c1ccc(C)cc1	30	–	–	–	·	–
COC(=O)C(O)(c1ccc(NC(=O)Oc2ccccc2)cc1)C(F)(F)F (centres undefined)	–	–	–	–	–	·
O=C(c1ccc2nc(-c3ccco3)c(-c3ccco3)nc2c1)N1CCN(c2ncccn2)CC1	32	–	–	–	–	50
COc1ccc(C=NNC(=O)CCSc2nc3ccccc3s2)cc1OC	·	–	–	–	–	·
CCN1/C(=C/C=C/c2oc3ccc(-c4ccccc4)cc3[n+]2CC)Oc2ccc(-c3ccccc3)cc21	37	100	97	–	–	–
Cc1nc2c([nH]1)CC(C(=O)NCc1nnc(C)o1)CC2 (centres undefined)	·	·	·	–	·	·
CCc1ccccc1NC(=O)CNC(=O)c1cc(C2CC2)nn1-c1ccccc1	39	–	–	–	–	–
Cc1nc2c(C(=O)NCCC(C)C)c[nH]n2c(=O)c1Cl	–	–	–	–	–	·
CCOCc1cnc(C)nc1NC(=O)c1nnn(-c2ccccc2F)c1-c1ccncc1	·	·	·	–	·	·
CCCCCCCC/C=C\CCCCCCCC(=O)NCCc1ccc(O)c(O)c1	30	·	·	–	·	–
COc1ccc(N(C)S(=O)(=O)c2cccc(C(=O)Nc3nc(C)c(C(C)=O)s3)c2)cc1	35	–	–	–	–	–
COc1ccc(OC)c(NC(=O)Nc2ccc(O)c3ccccc23)c1	72.7	–	–	–	–	–
CN(C)c1ccc(O[C@H]2CCN(C(=O)Cn3c(=O)oc4ccccc43)C2)nn1	·	·	·	–	·	·
N#Cc1cc2ccc(N3CCOCC3)cc2cc1C#N	73	–	–	–	–	–
CC(=O)c1ccc(NC(=O)C2=CC(c3ccco3)=NS(=O)(=O)N2C)cc1	33	–	–	–	–	–
COc1cccc(C=NNC(N)=S)c1OCc1ccccc1Cl	·	·	·	–	·	·
C=CCOC(=O)c1cc(-c2ccc(/C=C3\C(=O)NC(=O)C(C#N)=C3C)o2)ccc1Cl	33	–	–	–	–	–
O=C1C(Nc2cccc(O)c2)=C(N2CCCCC2)C(=O)c2ccccc21	89	–	–	–	–	92
C/C(C=NN1CCN(c2ccccc2)CC1)=C\c1ccccc1	·	–	–	–	–	·
O=C(O)c1cncc2c1NCCC2	·	·	·	–	·	·
SMILES	CCHF vOTU inh-1	ugtP null kill	RN4220 kill	SSB-PriA inh	Mtb hypoxia rep	CCHF vOTU inh-2
Cc1cccc(C=NNC(=O)c2cc(C)nc3ccccc23)n1	·	–	–	–	–	·
O=C(CCCCCN1C(=O)C2C3C=CC(C3)C2C1=O)Nc1ccc2ncccc2c1 (centres undefined)	69	·	·	·	·	–
CC(=O)NC(c1cccc(F)c1)c1nc(-c2cc(F)cc(Cl)c2)cs1 (centres undefined)	36	·	·	·	·	–
O=C(Cc1csc(Nc2ccc(F)cc2)n1)Nc1ccc2c(c1)OCCO2	·	·	·	–	·	·
O=C(NC[C@@](O)(c1ccccc1)C(F)(F)F)c1c(F)cccc1Cl	·	·	·	–	·	·
CCCCCCCCN1C(=O)[C@H](CC(=O)NCCCOCCCC)C[C@@]2(C(=O)OC)CC(C)(C)CC=C12	–	·	·	·	·	·
Cc1cc(C(=O)N/N=C/c2ccc([N+](=O)[O-])cc2)c2ccccc2n1	–	·	·	–	·	·
O=C(NCc1ccccc1)c1ccc2nc(-c3ccco3)c(-c3ccco3)nc2c1	49	–	–	–	·	–
CC(C)c1ccc(C(c2c(O)c3ccccc3oc2=O)c2c(O)c3ccccc3oc2=O)cc1	37.3	·	·	·	·	–
COc1cc(OC)cc(-c2noc(Cn3ccn4nc(-c5ccccc5OC)cc4c3=O)n2)c1	·	·	·	–	·	·
COc1cc(/C=C(\C(=O)O)c2ccc(S(=O)(=O)N3CCCC3)s2)ccc1OCCC(C)C	32	–	–	–	–	–
Cc1cn2c(CCC(=O)O)csc2n1	·	·	·	–	·	·
COc1ccc(CCNc2nc3ccccc3s2)cc1OC	·	·	·	–	·	·
O=C(Nc1sc2c(c1C(=O)O)CCCCC2)c1ccccc1F	36.5	–	–	–	–	–
Cc1nc2ccc(C(=O)N3CC(N4C(=O)C5CC=CCC5C4=O)C3)cc2s1 (centres undefined)	·	·	·	–	·	·
CCN(CC)C(=O)Nc1ccc(C)c(Cl)c1	·	·	·	–	·	·
CCOC(=O)c1c(NC(=O)Cn2nnc3ccccc32)sc2c1CCC(C)C2 (centres undefined)	–	–	–	–	·	·
Ic1cccc2cccnc12	·	·	·	–	·	·
O=C(NCc1ccccc1)c1nc2c(nnn2Cc2cccc(Cl)c2)c(=O)[nH]1	45	–	–	–	–	–
COc1ccccc1NS(=O)(=O)c1cccc(-n2c(O)c(C=Nc3ccccc3C(=O)O)c3ccccc3c2=O)c1	38.2	–	–	–	–	37.5
O=c1[nH]c(=S)[nH]c2c1C(c1cccc(C(F)(F)F)c1)OC(CCc1ccccc1)C2 (centres undefined)	42	·	·	·	·	–
Oc1c(CN2CCCCC2)ccc2cccnc12	31.4	–	–	–	–	–
COc1ccc(N2C(=O)[C@@H]3[C@H](C2=O)[C@H]2c4ccccc4C=CN2[C@@H]3C(C)=O)cc1	92	–	–	–	–	92
O=C(c1ccoc1)N1CCC(CNC(=O)C2(c3ccccc3)CCOCC2)CC1	·	·	·	–	·	·
COc1ccc(NC(=O)CN2CCC(C(=O)NC3CCN(Cc4ccccc4)CC3)CC2)c(OC)c1	·	·	·	–	·	·
SMILES	CCHF vOTU inh-1	ugtP null kill	RN4220 kill	SSB-PriA inh	Mtb hypoxia rep	CCHF vOTU inh-2
O=C(CSc1ccc(-c2ccccn2)nn1)Nc1cccc(Cl)c1	·	·	·	–	·	·
O=c1c(C=NCc2cccnc2)c(C(F)(F)F)[nH]n1-c1nc2ccccc2s1	30	–	–	–	–	–
COC(=O)C1CN(Cc2ccc(F)cc2)CCS(=O)(=O)N1Cc1cn(Cc2ccc(F)cc2)nn1 (centres undefined)	30	·	·	·	·	–
O=C(Nc1ccc(C(=O)O)cc1)/C(=C\C=C\c1ccccc1)NC(=O)c1cccc(Br)c1	30	–	–	–	–	–
Cn1nc(N2CCC(C(=O)N(Cc3ccccc3)c3ccccn3)CC2)ccc1=O	·	·	·	–	·	·
FC(F)Sc1ccc(NC(=S)NCc2ccccc2)cc1	–	–	–	–	–	·
Nc1cc(S(=O)(=O)O)cc2ccc(S(=O)(=O)O)cc12	44	–	–	–	–	–
Cc1ccc(C)c(NC(=O)CN(C)C(=O)c2cc(C3CC3)nn2-c2ccccc2)c1	–	–	–	–	–	·

Screening results: PubChem, several laboratories
